Whole data set: some 2,300 sequences, median “median log2 fold change of GCK-ALFA target abundance (FLAG IP / Myc IP barcode read proportion)” near 0.095, cut for the lowest 2% near -0.47. The sample as a whole holds a higher share of the lowest values than the screen did.
B1: LC3A_23_616 (protein)
chain: MYKVEIIVDIIVPKEEAEKVEKDLLETINKVLEKNKSKIKEYKIEVEKEELEDGTVLLTIKVTIIYDGNKEEAEELANELVSAIDKTAPDAVISAEVSKI
B2: LC3A_141_376 (protein)
chain: KEVEFELEAKGETPEEVVEKMDELEEKVLKAYEELGGGKVKVKVTLTLTNRETGEVKVVEEEFVGDKETIEMLLDGFLIEAASAVMRAPTDVKLKVVLEK
B3: LC3A_28_1118 (protein)
chain: SLAEKVIKAFEKQVEAAIASGEETLIEVEVSPELSQEEVEKLAKKMAEYAKKAAEKLKVSVLVSVEKGVSQEKIDIIADEAEKVEEEYPNVNVIIALEEE
B4: LC3A_3_1420 (protein)
chain: MEEELERALEELREAGWSEETLEALREVVEALLERGAEEEARRVLELVLENKDISSEDLLEVLREVLELLKTPGVSPEEAVERLEELLRIARNEQEIEEL
B5: LC3A_free_0_2100 (protein)
chain: MVTKVEVLGIIPDKSAKEAAEAIKEKLEEYGKKLSEEKGWKVTVELTEVDGSYVITVTIEGEGMSIEEGLEIADEIADLIEELAKEHGVEVTIYESVYEE
B6: LC3A_147_496 (protein)
chain: ATVEVDVLVKDKEAAEKVVEEFKKLVEKLKKQGIEVELEVEIEQISPDTWYVKITIKIKAKTEEEEKKVANEVVDEIEKIEEKYKDKILASLISVEIEEK
B7: LC3A_147_464 (protein)
chain: MKYRVELDVLVKNLTPELLADFEELAEEIKKKFPDAEVELKVETDPEDPSLSLVTLTVTVDTEEDAKKIEDFLDKKLEELEKKYKDQILASMISREKVEP
B8: LC3A_147_465 (protein)
chain: KKYEVVLDVLVKDLTPELLKDFEELAEEIKEKFPDAEVELKVETDPEDPSLTLVTLTVTVDTEEDAEKILDFLDEKEEELEKKYSDQILASMISKQEVEP
B9: LC3A_23_598 (protein)
chain: MYKVELIVSLIGEEEEIKKKAEKLKKEIEKILEKYKDKIISYKINVSFEKLEDGKTYLEIEVEIIIEDDEEVAEEIAEELTDAADKILPDGVISVEVEKL
B10: LC3A_141_368 (protein)
chain: TTLTITTDIGRASLDEIVAKMDELEEAALAAHRELGGGRVRVTVTITVKNLKTGETTTITEEFEADEEELELIMEGVLIEVASYALTEDAEVTVTVTLEG
B11: LC3A_3_1723 (protein)
chain: MEKIKAEALAVLKAQGASPETIKAAEELLKALEEKGFLEAAKTLLEELKKLKGVSSEDLLAALKDLLYKVTNEDLSEEEVIEEIKREFSVLKSAKEIEEL
B12: LC3A_141_386 (protein)
chain: MKKEFEFTATEEEAQEVFDFFDEVEKELLEMIEESGGKPVKVKVTIKATNDETGEVVEKEEEFTVTKENVSEVMEGLAIEVLSLLDKVKGTVEVKIEAEV
B13: LC3A_28_1018 (protein)
chain: SELEEQIEEIEKEVEEAIEKGEDVVVTLEIKGSMSEEEVREAMERVKEIVLEGAEKGKVDLVIDVDKDVSQEKLDIVLEAADEIEEKAPNVNVIIALEER
B14: LC3A_147_510 (protein)
chain: YLVEIDVDLLVKNAVEEVKKRFKEIVEKLKKKGYKVELEIKEEKIDENTYYVEVTIKIYAETKEEAEKAANETLSLLDEMLEELKDEILGSLISVDIEET
B15: LC3A_59_2020 (protein)
chain: SEEIEEYREKMRANIDDIDAFTATVREALEKFKDDPEKVKEILKAAMDVVVEELGADKEEAEKVLEEMLKILEEEKDKEKAIEKIVDLIRDLLLLTPIEE
B16: LC3A_free_8_2464 (protein)
chain: ASQKLVDTIVAKLDELEKALVKKAKEEGKSRLDILELELEVGSAIAELISNVDASPEEILKTLKEDLKDIIKVAKEIGEEVAKLAKEKSKEILAEAEALI
B17: LC3A_17_552 (protein)
chain: REELRERLRRLLEELRALVERLEPYDPEAARRLRERLERAEELLEAGRLREAAETLAEAAREAARRAEELEPKYGNEMSVLAMEFNGLELEAIGLLLELD
B18: LC3A_132_298 (protein)
chain: DEEKAKEILEKVKEKVEEAKENIDNEEKVEELLEEIEELIKEAEEKLSPELLAKVMEEVAELLDELSQKFLEAGKEHLAMLADGLAIEAESLALRAEKEI
B19: LC3A_3_1773 (protein)
chain: MEELLARFEEKLRAAGFSEEVIKEALAAIKTFLEKGREEVAETFLELMLEAKDLSEEKLLVMARMAKELAEESKVSEEELIKELKRLFESIAGIEELDEE
B20: LC3A_3_1887 (protein)
chain: MDEKIEETLKRLKEAGASEETLEAFKRVVEKLKARGWDEALNTLIEKVDELLDAPDEVRLAFLQDVLALLDTPGVSEEELIAGINELATLAKNEAEIIEL
B21: LC3A_28_691 (protein)
chain: SAIDETIARIRAQAEAALAAGEEALLEVTVPATATQEDIDRLIATIREAVERLAGVGKVYIVVDVESGVAQENITRLADALDELEAEYPNVTVVIALDED
B22: LC3A_28_654 (protein)
chain: EEVEKELKEALKEAEEAKKKKEPAVITIKVSGKVNEEELKKILETLEKIAELLKDIKGSAIIIDLDKDVKEEFKNKLIDKAEELEKKYPNVTVIIALEER
B23: LC3A_3_1762 (protein)
chain: MEAFIEAAAKELKEAGASEELIEKASRALRLLLERGLEETAKEFVKVLLELLKKSEELALDLAEDVLTLLETSTLSPEELAKAVRSEMNAALSEAEIEEL
B24: LC3A_28_950 (protein)
chain: MSIEENIEKALKEAKEAKEKNEPVVITLVLEDDPSEEAVEALIEAMEEIAELLKDIKGTTIIVDVSSKVKQEHIDAIADKGEEIEKKYPNINVIIALDED
B25: LC3A_102_127 (protein)
chain: EVEKLKKELLEKVKKEVEKLLEKDKSLSEEEKKKILELAEKLAEAKLENAEIEIQHGFVDIYLEDKAIELQEELEKIDKELAKKINEIIEKGVEEFRKKL
B26: LC3A_free_46_2348 (protein)
chain: YKAEILIDLLAKDKETLEKAVKEIVEEAKKIAEKYNLELEIKVKIEKLEDGSYYAEIEITLKGETEEDLQKAVNELINKIEEIAKKYGVAAIISYEIIKE
B27: LC3A_28_708 (protein)
chain: NPLEESIKKALEEAKAAAKAGESTVITIKVPGSATEEDIEKLIKALEEIAEITKDLPSTSIIIDVDGGVKQEHIDKIADAAEEIEKKYPNVTVIIALDET
B28: LC3A_147_403 (protein)
chain: YIVEADIDIITKNAKEEVLAAFEEIVEELKEKGYEVELEVEVEKLDEDTWYINVKIKVETETKEEAEEVADYIEDKIDEIEEKLKDKILASLISIEIIEE
B29: LC3A_free_46_2366 (protein)
chain: VKAEIDIDFLVETKEKAEELAKELEEEIKKIAEKYGVKVKIEVKIIKNPDGTYSLEIEIELEAENKETLQKAVNEIIDSIDKIAEKFNVSYIISVEIIDE

biological target: MAP1LC3A, Q9H492; experiment: median log2 fold change of GCK-ALFA target abundance (FLAG IP / Myc IP barcode read proportion) (log2 ratio); each designed protein is fused to an ALFA-tag nanobody in HEK293 cells to bring the named protein to FLAG-tagged glucokinase (GCK); Myc marks an untargeted standard; higher = target protein stabilised (more abundant); conditions: target protein: 3xFLAG-MCP-GCK-ALFA reporter; HEK293 landing pad (RPLP)
Procedure, shortened: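 An ALFA-nanobody-fused binder library was recombined into HEK293 landing-pad cells and induced with 2 μg mL^−1 doxycycline. Cells were transfected with a plasmid expressing a FLAG-tagged target and a Myc-tagged standard. After 48 h, lysates underwent anti-FLAG and anti-Myc immunoprecipitation, and circular RNA barcodes were reverse transcribed, amplified and sequenced. Target abundance is the per-binder median log2 ratio of FLAG to Myc barcode read proportions. Barcodes needed ≥10^−7 proportion in both replicates, binders ≥3 barcodes per replicate, and a 10^−6 pseudocount was added; the two replicates were pooled.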

Binder	median log2 fold change
B1	-0.672
B2	-0.00697
B3	-0.00261
B4	0.3
B5	-0.121
B6	-0.154
B7	-0.487
B8	-0.192
B9	-0.0746
B10	-0.781
B11	0.206
B12	0.221
B13	-0.171
B14	-0.119
B15	-0.571
B16	-0.304
B17	0.248
B18	-0.0134
B19	0.23
B20	0.21
B21	-0.0472
B22	0.153
B23	0.226
B24	0.204
B25	-0.519
B26	-0.204
B27	0.0817
B28	-0.0503
B29	0.102
